Measurements: PubChem BioAssay (NCI)
This is part of a sample that, as a whole, favours compounds with a hit. Of some 79,000 tested, about 15% had one in any assay. Rule as the data show it: active = growth inhibition above about 70%; inactive = the rest.

What was measured:
[1] = NCI Yeast Anticancer Drug Screen. Data for the rad50 strain (AID 155);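 also: 0% = growth of vehicle-only cultures of the same strain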; conditions: S. cerevisiae rad50 strain growth inhibition; at 50.0 µM; hits give high values
Outline: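 Genetically altered yeast (DNA repair pathway); compound treatment; growth inhibition vs vehicle ctrl.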

[2] = NCI Yeast Anticancer Drug Screen. Data for the mec2-1 strain (AID 157); conditions: S. cerevisiae mec2-1 strain, at 50.0 µM, hits give high values
Outline: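 Compounds were applied to mec2-1 yeast cells. Their growth was then compared with that of vehicle-treated cultures to give growth inhibition.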

[3] = NCI Yeast Anticancer Drug Screen. Data for the sgs1 mgt1 strain (AID 161);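 also: 0% = growth of cultures given vehicle only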; conditions: S. cerevisiae sgs1 mgt1 strain, at 50.0 µM, hits give high values
Outline: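 Compounds are added to genetically altered yeast, and growth is compared with cultures given vehicle alone to give percent inhibition.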

[4] = NCI Yeast Anticancer Drug Screen. Data for the cln2 rad14 strain (AID 165);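 also: 0% = growth equal to vehicle treated cultures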; conditions: S. cerevisiae cln2 rad14 strain, at 50.0 µM, hits give high values
Outline: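 Strain: cln2 rad14 yeast, altered in cell cycle control and DNA damage repair. Read-out: growth inhibition vs vehicle.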

[5] = NCI Yeast Anticancer Drug Screen. Data for the bub3 strain (AID 167); conditions: S. cerevisiae bub3 mutant strain, at 50.0 µM, hits give high values
Outline: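 Yeast carrying a defined mutation is treated with each compound, and growth is compared with that of vehicle-exposed cells to give inhibition.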

[6] = NCI Yeast Anticancer Drug Screen. Data for the mlh1 rad18 strain (AID 175); conditions: S. cerevisiae mlh1 rad18 strain growth inhibition; at 50.0 µM; hits give high values
Outline: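 A repair-deficient yeast strain is exposed to test compound, and growth is scored relative to vehicle-treated controls.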

Measured: growth inhibition

C(=N/OCc1ccccc1)/c1ccncc1
inactive: [1] 45% | [2] 27.6% | [3] 45.7% | [4] 30.2% | [5] 47.4% | [6] 46.9%

O=C(O)c1ccc(Nc2nc3ccccc3nc2C(=O)O)cc1
inactive: [1] -19.2% | [2] -26.8% | [3] -33.2% | [4] 7.05% | [5] -13.2% | [6] -0.9%

O=C(NC(=O)c1ccc([N+](=O)[O-])cc1)Nc1ccccc1
inactive: [1] 10.3% | [2] -4.35% | [3] -1.4% | [4] -25.4% | [5] -14.8% | [6] 5%

CC(C)(CC(O)C#N)/[N+]([O-])=[N+](\[O-])C(C)(C)CC(O)C#N (stereo not drawn)
inactive: [1] 3.75% | [2] 5.15% | [3] 34.1% | [4] -4.15% | [5] 13.2% | [6] -27.8%

CC1(C)OC2OC(C3COS(=O)O3)C(Cl)C2O1 (stereo not drawn)
inactive: [1] -2% | [2] 2.45% | [3] -1.4% | [4] -48.8% | [5] -0.7% | [6] 8.6%

CC(C)(C)OC(=O)CNC(=O)C(CSC(c1ccccc1)c1ccccc1)NC(=O)CNC(=O)C(CCCCNC(=O)OCc1ccccc1)NC(=O)CNC(=O)C(CSC(c1ccccc1)(c1ccccc1)c1ccccc1)NC(=O)OCc1ccccc1 (stereo not drawn)
inactive: [1] 34.8% | [2] 14.7% | [3] 8.5% | [4] 3.8% | [5] 19.3% | [6] -4.2%

O=C(Nc1ncnc2c1ncn2C1OC(COC(=O)c2ccccc2)C(OC(=O)c2ccccc2)C1OC(=O)c1ccccc1)c1ccccc1 (stereo not drawn)
inactive: [1] 5.15% | [2] 15.6% | [3] -1.25% | [4] 10.8% | [5] 4.05% | [6] 34.6%

CCOC(CN(C(C)C)C(C)C)OCC
inactive: [1] -16.4% | [2] -16.8% | [3] 8% | [4] 13.8% | [5] -16.6% | [6] 14.9%

CCN(CC)CCOC(=O)c1cc(C(C)O)nc2ccccc12 (stereo not drawn)
inactive: [1] 0.6% | [2] 12.3% | [3] -10.5% | [4] 0.55% | [5] 21.6% | [6] -7.1%

O=C(CCCN1CC=C(n2c(=O)[nH]c3ccccc32)CC1)c1cccs1
inactive: [1] 50.6% | [2] 29.2% | [3] 32.4% | [4] 19.9% | [5] 33.1% | [6] 42.8%

COc1ccn(C2OC(=O)C(C)(C)C2=O)c(=O)n1 (stereo not drawn)
inactive: [1] -0.4% | [2] -15.4% | [3] 0.55% | [4] -1.2% | [5] -9.4% | [6] -12.6%

O=C=Nc1ccc([N+](=O)[O-])cc1
inactive: [1] -0.9% | [2] 15.7% | [3] 1.2% | [4] -20.6% | [5] 32.9% | [6] -8.75%

O=C(NCCCCCCNC(=O)OCOC(=O)NCCCCCCNC(=O)Nc1ccc(SCCO)cc1)Nc1ccc(SCCO)cc1
inactive: [1] 15.7% | [2] 12.4% | [3] 16.3% | [4] 21.1% | [5] 27.2% | [6] -36.9%

C=C1c2nc3ccccc3n2C=C(c2ccc(Cl)cc2)N1c1ccccc1
inactive: [1] -4.65% | [2] 23.4% | [3] -10.7% | [4] 9.7% | [5] -1.6% | [6] 33.5%

C/C(=N/O)c1c[n+]([O-])ccn1
inactive: [1] -3.9% | [2] -3.15% | [3] -7.9% | [4] -31.2% | [5] 4.7% | [6] -0.5%

COc1cc(Br)c(C=Nc2cccc3ccc(OS(=O)(=O)c4ccc([N+](=O)[O-])cc4)cc23)cc1OC
inactive: [1] 7.6% | [2] -16.6% | [3] 0.65% | [4] 4.3% | [5] 5.5% | [6] 15.6%

CNC(=O)c1cc(OC)ccc1O
inactive: [1] -25.9% | [2] -9.7% | [3] -4.3% | [4] -32.3% | [5] -3.6% | [6] 12.4%

COc1ccc(-c2nc3c(nc2-c2ccc(OC)cc2)C(N)=NS(=O)(=O)N3)cc1
inactive: [1] -18.9% | [2] -7.95% | [3] -19.9% | [4] 2.2% | [5] -17.6% | [6] -10.1%

COc1ccc(N(Cc2ccccc2)c2nn[nH]n2)cc1
inactive: [1] 13.9% | [2] -18.4% | [3] -3.3% | [4] 11.6% | [5] -5.6% | [6] -19.8%

CCOC1C(=O)C=COC1C(C)C (stereo not drawn)
inactive: [1] -2.5% | [2] -4.65% | [3] -2.75% | [4] 1.7% | [5] -1.75% | [6] -12.2%

CCOC(CN(Cc1ccccc1)CC(OCC)OCC)OCC
inactive: [1] 12.7% | [2] 8.15% | [3] 12.9% | [4] 5.85% | [5] 9.8% | [6] -4%

C[N+](C)([O-])Cc1ccccc1
inactive: [1] -12.9% | [2] -27.4% | [3] -19.4% | [4] -0.8% | [5] -5.2% | [6] -16.9%

CS(=O)(=O)OCCCCOS(C)(=O)=O
inactive: [1] -9.5% | [2] -23.9% | [3] 8.55% | [4] 2% | [5] 12.1% | [6] 0.05%

CCN(CC)CCCNc1c2c(nc3c(OC)cccc13)CCCC2
inactive: [1] -38.4% | [2] 10.7% | [3] -6.7% | [4] -41.6% | [5] 5.95% | [6] -2.45%

COC(=O)c1cccc(Cl)c1C(=O)c1ccc(C)cc1C
inactive: [1] -25% | [2] -8.3% | [3] -9.1% | [4] -52.9% | [5] 31.1% | [6] 11.4%

COC1=CCC2=C(CCO2)C1
inactive: [1] 5.3% | [2] 0.35% | [3] -6.9% | [4] -18.5% | [5] -7.1% | [6] 1.1%

NC(CCC(N)C(=O)O)C(=O)O (stereo not drawn)
inactive: [1] -25.4% | [2] -20.6% | [3] -25.2% | [4] -13.5% | [5] -13.1% | [6] -18.1%

CC(=O)c1ccc2c(c1)-c1ccccc1C(=O)C2=O
inactive: [1] -24.6% | [2] -22.7% | [3] 10.3% | [4] -19.8% | [5] -15.3% | [6] 5.85%

COc1ccc(CC2c3cc(OC)c(OC)cc3CCN2C(=O)c2ccccc2)cc1OC (stereo not drawn)
inactive: [1] 10% | [2] -18.9% | [3] 9.5% | [4] 16.3% | [5] 10.7% | [6] 1.45%

O=C(O)C1C(c2ccccc2)CC(=O)N1c1ccc(Cl)cc1 (stereo not drawn)
inactive: [1] 1.55% | [2] 8.25% | [3] 5.75% | [4] 1.1% | [5] 19.6% | [6] -7.6%

CCCN(N)CCC
inactive: [1] -8.15% | [2] -16.6% | [3] -7.8% | [4] -45.2% | [5] 0.25% | [6] -1.6%

NCCCn1[nH]c(=O)c2cccnc2c1=O
inactive: [1] -62.9% | [2] -19% | [3] -19% | [4] -74% | [5] -3.8% | [6] -16.3%

COc1ccc(/C=C(/C#N)C(N)=O)c(OC)c1
inactive: [1] 1.85% | [2] -15.8% | [3] -34.1% | [4] -34.9% | [5] -31.8% | [6] 2.55%

c1ccc(-c2cn3c(nc4ccccc43)c(-c3ccccc3)n2)cc1
inactive: [1] -44.6% | [2] -7.15% | [3] -29.1% | [4] -1.15% | [5] -4.3% | [6] -41.9%

C/C([O-])=C(/c1nc(-c2ccc([N+](=O)[O-])o2)no1)[n+]1cc(C)ccc1C
inactive: [1] 19.3% | [2] 14% | [3] 18.9% | [4] 21.3% | [5] 7.55% | [6] 16.1%

C/C(=C/CNc1ncnc2c1ncn2CCC(=O)O)CO
inactive: [1] -22.4% | [2] 12.5% | [3] -31.7% | [4] 1.65% | [5] 1.7% | [6] -0.5%

Cc1c(Cl)cccc1NC(=O)Nc1ccccc1F
inactive: [1] 14.2% | [2] 7.65% | [3] 15.2% | [4] 19.2% | [5] 28.4% | [6] 17.4%

COc1ccc(C(O)c2ncccc2C)cc1OC (stereo not drawn)
inactive: [1] -0.3% | [2] 31.3% | [3] 20.1% | [4] -9.35% | [5] 24.8% | [6] 22.3%
